Results on 24 molecules are retold here after PubChem BioAssay (NCI).

The panel holds about 79,000 compounds, 15% with a hit somewhere; the sample as a whole holds those more often. Active and inactive are the calls of the source. Rule as the data show it: active = growth inhibition above about 70%; inactive = the rest.

A short description of this assay: NCI Yeast Anticancer Drug Screen. Data for the bub3 strain (AID 167). To be noted: S. cerevisiae bub3 mutant strain, at 50.0 µM, stronger effect = higher value. The method in brief: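 Compounds were applied to a genetically altered yeast strain carrying a cell-cycle control defect. Growth inhibition was scored against vehicle-treated controls.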
As for `CCN(CC)Cc1cc(N=Nc2c(O)ccc3c(N=Nc4ccc(O)c(CN(CC)CC)c4)c(O)ccc23)ccc1O`, the growth inhibition is 65.8% (inactive).
On to `CC(C)(C)c1ccc(OC(=O)Nc2ccc(Cl)cc2[N+](=O)[O-])c(Br)c1`, for which the growth inhibition was 20.1% (inactive).
For `CCC(CCCN(CC)CCc1ccccc1)OC(=O)c1cc(OC)c(OC)c(OC)c1` (centres undefined), the growth inhibition is 4% (inactive).
For `CCN1/C(=C\c2cc[n+](CC)c3ccccc23)C=Cc2ccccc21` the value was 68.8% (inactive); for `CC1=C(C(=O)Nc2ccccc2C)C(c2ccc(Cl)c(Cl)c2)C(C(=O)Nc2ccccc2C)=C(C)N1`, 82% (active); for `Clc1ccc2nc3c(c(N4CCOCC4)c2c1)CCCC3`, 99.5% (active).
As for `N#Cc1cc2cccn2c2c1cnn2-c1ccccc1`, the figure is -46.9% (inactive); as for `COc1cccc(C2c3cc4c(cc3OC(Nc3ccccc3)C2C)OCO4)c1O` (centres undefined), 53.1% (inactive).
As for `Nc1nc(-c2ccccc2)c(-c2ccccc2)c(-c2nc(N)nc(-c3ccccc3)c2-c2ccccc2)n1`, the figure is -17.1% (inactive).
Consider `CCOC(C)c1ccccc1` (centres undefined), for which the growth inhibition was -0.8% (inactive).
For `O=C1OC(CCCl)(c2ccccc2)CC1CN1CCOCC1` (centres undefined) the value was 71.5% (active); for `OC(Cc1ccccc1)(c1ccccc1)C(O)(Cc1ccccc1)c1ccccc1` (centres undefined), 74.5% (active).
As for `COc1ccc(N=N/N=c2\sc3cc(OC)ccc3n2C)cc1`, the growth inhibition is -3.4% (inactive).
As for `CCCCCC(CO)C(O)(C(F)(F)F)C(F)(F)F` (centres undefined), the figure is -30.4% (inactive); as for `CC1=C(C(=O)Nc2ccccc2)C(c2ccccc2F)C(C(=O)Nc2ccccc2)=C(C)N1`, 11.6% (inactive).
With `CCOCCC(=O)NNc1ccccc1`, the growth inhibition was 42.9% (inactive).
For `CCOC(=O)C(Br)C(Br)c1cccc([N+](=O)[O-])c1` (centres undefined) the value was 99.5% (active).
As for `Cc1ccc(-c2c(C#N)c(-c3ccccc3)n(NS(=O)(=O)c3ccc(C)cc3)c(=O)c2C#N)cc1`, the figure is 81.7% (active); as for `CNC(=O)N1N[C@H](c2ccccc2)[C@@H]1c1ccccc1`, 46.9% (inactive).
For the molecule `CCCCCCCCCN(CCCCCCCCC)CC(O)c1cc2c(c3ccccc13)CCCC2` (centres undefined), the growth inhibition is 95.8% (active).
As for `O=C(O)C(c1ccc(Cl)cc1)c1ccc(Cl)cc1`, the growth inhibition was 97.4% (active).
As for `O=C1c2ccc3ccccc3c2CN2C(=O)CCC12` (centres undefined), the figure is 6.2% (inactive); as for `CCCCCCCCCCCCCCCCNc1ccn(C2CC(OP(=O)(O)OCC3OC(n4cc(CC)c(=O)[nH]c4=O)CC3O)C(CO)O2)c(=O)n1` (centres undefined), 11.8% (inactive).
As for `Cc1cc(Cl)c(O)c(-c2cc(-c3cccc([N+](=O)[O-])c3)c3c(N)[nH]c(=S)nc3n2)c1`, the figure is -6.15% (inactive).
